# Only some compounds are listed: those with a hit (about 11% of all), similar ones and a draw of the others.
# JMJD2A Tudor inh – qHTS Assay for Inhibitors of JMJD2A-Tudor Domain | Lysine-specific demethylase 4A (Homo sapiens), O75164 | AlphaScreen JMJD2A-Tudor / H3K4me3 peptide binding | Potency, µM (doses to about 114 µM), for the others: top-dose activity change, negative = inhibition, actives largely listed as inhibitors | 390,000 tested, 4.4% active; note: % is set by controls: 0 for no effect and ±100 for the full control effect; nearly all actives have a fitted effect of over 50% in size
# G9a inh – qHTS Assay for Inhibitors of Histone Lysine Methyltransferase G9a | Histone-lysine N-methyltransferase EHMT2 (Homo sapiens), Q96KQ7 | G9a H3K9 monomethylation, AlphaScreen, 2 h | Potency, µM (series often up to 102 µM), inactives show at the top dose activity, negative = inhibition, hits mostly inhibitors | 350,000 tested, 8.8% active | AID 504332, 2011; note: % is set by controls: 0 for no effect and ±100 for the full control effect; nearly all actives have a fitted effect of over 75% in size
# Target sequence (Q96KQ7 913-1193 limits assumed): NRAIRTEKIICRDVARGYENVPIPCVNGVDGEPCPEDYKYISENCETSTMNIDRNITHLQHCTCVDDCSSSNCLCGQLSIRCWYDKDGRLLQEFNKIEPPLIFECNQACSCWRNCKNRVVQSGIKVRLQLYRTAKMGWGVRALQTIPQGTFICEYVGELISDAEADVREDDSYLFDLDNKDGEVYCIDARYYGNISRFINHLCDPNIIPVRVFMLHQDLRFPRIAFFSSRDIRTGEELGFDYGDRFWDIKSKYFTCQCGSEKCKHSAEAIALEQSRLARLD
#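 Step 1: enzyme (final 20 nM) with compound, 15 min RT. Step 2: substrate peptide 500 nM and SAM 20 uM, 2 h RT. Step 3: anti-H3K9me1 antibody and AlphaScreen beads, 10 min, then plate read.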
# PLK1 PBD inh – qHTS for Inhibitors of PLK1-PDB (polo-like kinase 1 - polo-box domain): Primary Screen; 360,000 tested, 2.8% active; Serine/threonine-protein kinase PLK1 (Homo sapiens), P53350; Potency, µM, without a hit: max response, negative = inhibition, actives largely listed as inhibitors; Plk1 PBD binding of FITC phosphopeptide, fluorescence polarization; AID 720504, 2013; note: series mostly up to about 57 µM; % is set by controls: 0 for no effect and ±100 for the full control effect; nearly all actives have a fitted effect of over 65% in size
# VDR inh – Inhibitors of the vitamin D receptor (VDR): qHTS; Vitamin D3 receptor (Homo sapiens), P11473; VDR-SRC2-3 peptide fluorescence polarization, 2 h; Potency, µM, for inactives: max response, negative = inhibition, usual class: inhibitors; 400,000 tested, 0.93% active; AID 504847, 2011; note: % is set by controls: 0 for no effect and ±100 for the full control effect
# Target sequence (P11473 whole entry, looked up): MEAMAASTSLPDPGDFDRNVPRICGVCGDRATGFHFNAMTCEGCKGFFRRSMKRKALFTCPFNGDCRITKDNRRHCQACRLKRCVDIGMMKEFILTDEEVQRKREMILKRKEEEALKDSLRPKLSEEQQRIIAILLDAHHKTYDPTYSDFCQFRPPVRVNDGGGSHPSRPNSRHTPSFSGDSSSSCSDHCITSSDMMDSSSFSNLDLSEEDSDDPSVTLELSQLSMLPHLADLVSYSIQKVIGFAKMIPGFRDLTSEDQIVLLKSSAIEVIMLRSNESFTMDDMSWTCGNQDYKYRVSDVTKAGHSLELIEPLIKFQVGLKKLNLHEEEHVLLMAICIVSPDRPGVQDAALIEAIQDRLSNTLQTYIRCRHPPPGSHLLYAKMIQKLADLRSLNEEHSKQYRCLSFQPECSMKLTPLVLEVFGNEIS
#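 FP read-out; VDR + SRC2-3 coactivator peptide; 23 nl compound by pintool; 2 h RT incubation; reagents held at 4 deg C, protected from light.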
# BAZ2B inh – qHTS Assay for Inhibitors of BAZ2B. Bromodomain adjacent to zinc finger domain protein 2B (Homo sapiens), Q9UIF8. AlphaScreen BAZ2B-H3K14Ac peptide displacement. Potency, µM (titrated, usually from 114 µM), inactives show top-dose activity change, negative = inhibition, usual class: inhibitors. 360,000 tested, 4.4% active; note: % is set by controls: 0 for no effect and ±100 for the full control effect; nearly all actives have a fitted effect of over 60% in size
#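 BAZ2B (50 nM) with biotin-H3(5-23)K14Ac peptide (50 nM) in PBS pH 7.4, 0.01% Tween-20, preformed 30 min, then compound 30 min at room temperature; top concentration 110uM. AlphaScreen streptavidin donor/nickel chelate acceptor beads (10 ug/mL final), 20 min dark, signal read.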
# HP1b chromo inh – HTS for Inhibitors of HP1-beta Chromodomain Interactions with Methylated Histone Tails; Chromobox protein homolog 1 (Homo sapiens), P83916; AlphaScreen HP1-beta / biotin-H3K9me3 peptide binding; Potency, µM (highest dose often 114 µM), for the others: at the top dose activity change, negative = inhibition, usual class: inhibitors; 390,000 tested, 0.56% active; AID 540317, 2011; note: nearly all actives have a fitted effect of over 70% in size
#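 HP1-beta protein (50 nM final) preincubated 30 min at room temperature with biotinylated H3(1-18)K9me3 peptide (50 nM) in PBS pH 7.4, 0.01% Tween-20, then compound added for 30 min. AlphaScreen streptavidin donor/nickel chelate acceptor beads (10 ug/mL final), 30 min dark, luminescence read.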
# * hit, by the source's call; ? = inconclusive; / = no result given; [ ] = remark or other dose. Calls come from the whole dose curve; as a rule, active = well fitted curve in the direction sought with a large enough effect; inconclusive = small, poorly fitted or top-dose-only effect, or another doubt; inactive = no such curve, though single readings can be large; an effect the other way counts as inactive or inconclusive. Potency is the fitted concentration of half-maximal effect.
SMILES,JMJD2A Tudor inh,G9a inh,PLK1 PBD inh,VDR inh,BAZ2B inh,HP1b chromo inh
COc1ccc(CNC(=O)CCNC(=O)c2ccc(C(C)(C)C)cc2)cc1OC,-3%,4%,-3%,1%,11%,23%
CCC1(OC(=O)CN(C)C)C(=O)OCc2c1cc1n(c2=O)Cc2cc3c(N)cccc3nc2-1 (configuration not stated),16µM*,/,1%,2%,/,-10%
COc1ccc(Cl)cc1NS(=O)(=O)c1ccc(S(=O)(=O)N2CCCC2)cc1,-8%,8.9µM*,-17%,6%,-7%,28%
CSc1nc2sc3c(c2c(=O)n1C)CCC3,-6%,/,-9%,-22%,-13%,29%
CCOc1ccc(-c2c(C)nn3c(C)c(C(=O)Nc4cc(C)cc(C)c4)cnc23)cc1OCC,-9%,14%[59 µM],/,7%,-15%,-11%
COc1ccc(-n2c(C)nc3cc(C(=O)NC4CCCCCC4)ccc32)cc1,-13%,-16%[59 µM],/,15%,?,9%
O=C(c1cccc(F)c1)N1CCC2(CC1)CN(c1cccc(-c3ccccc3)c1)C2,/,18%[12.7 µM],/,-16%,/,/
CCCCc1cc(=O)oc2c(C)c(OCc3nn[nH]n3)ccc12,-20%,50µM*,-15%,4%,-17%,16%
O=C(COC(=O)CC(c1ccccc1)c1ccccc1)Nc1c(F)cccc1F,/,?,/,/,1%,/
COc1ccc(CN(C)CC(=O)Nc2ccccc2C(F)(F)F)cc1,30%,60%,-1%,20%,8%,106%
CN1CCCN(C(=O)CNC(=O)c2ccccc2Br)CC1,-9%,/,-4%,3%,/,29%
COC(=O)c1cccnc1SCc1ccccc1,123%,23%[59 µM],-11%,-5%,106%,135%
CC1(C)CC(=O)C2=C(C1)N=C1c3ccccc3C(=O)C1C2c1ccc(Cl)cc1 (configuration not stated),?,10µM*,-10%,-11%,13µM*,?
Cc1ccc(NC(=S)Nc2ccc3cn[nH]c3c2)c(C)c1,-11%,?,-10%,-1%,-30%,-11%
COc1cccc(S(=O)(=O)NCc2ccc(C(=O)NCc3ccco3)cc2)c1,-33%,45µM*,-6%,-11%,-8%,-5%
Oc1ccccc1N=Cc1c(O)ccc2ccccc12,?,7.9µM*,37%,-16%,11µM*,-3%
CC(=O)N1c2ccc(S(=O)(=O)NCCC(=O)N3CCC(C)CC3)cc2CC1C (configuration not stated),-16%,11%[59 µM],?,-26%,-4%,11%
Cc1ccccc1OCCCCCn1ccnc1,?,-17%,-7%,-4%,-31%,-1%
Cc1c(Cl)c(C(=O)NNC(=S)Nc2ccc(F)cc2)nn1C,-9%,/,-7%,-7%,13%,35%
CCCCC(=O)N(C)c1c(C)nc2ccc(C(=O)NCc3ccccc3OC)cn12,/,/,-1%,/,/,/
COC(=O)c1cc2c(ccc3ccccc32)oc1=O,12%,/,-2%,-10%,/,68%
COc1cccc(CNCCSc2nnnn2C)c1OCc1ccc(Cl)cc1,-2%,2%[59 µM],/,1%,-24%,22%
Cc1ccc(-n2nc(C)c3c2OC(N)=C(C#N)C3c2ccncc2)cc1 (configuration not stated),?,45µM*,-4%,-9%,-11%,1%
COc1cc(NC(=S)Nc2cccnc2)cc(OC)c1OC,-23%,50µM*,-7%,-1%,-5%,23%
COc1ccc(C2NC(=O)NC(C)=C2C(C)=O)cc1 (configuration not stated),-16%,13µM*,4%,21%,3%,18%
SMILES,JMJD2A Tudor inh,G9a inh,PLK1 PBD inh,VDR inh,BAZ2B inh,HP1b chromo inh
COc1ccc([C@@H]2[C@H]3C(=O)N(c4cccc(C(F)(F)F)c4)C(=O)[C@H]3ON2C)cc1,-3%,45µM*,0%,4%,14%,34%
Oc1ccc2ccccc2c1C=NCc1cn2ccsc2n1,?,8.9µM*,?,9%,-35%,-5%
O=C1NCCN(CC2CCN(CCc3ccc(Cl)c(Cl)c3)CC2)C1=O,79µM*,/,-3%,6%,/,-25%
O=C(NCc1cccs1)c1ccc([N+](=O)[O-])cc1,-17%,12%,-7%,-7%,37%,23%
COc1cc(O)c(C(CC(=O)N2CCCC2)c2ccc(N(C)C)cc2)c(OC)c1 (configuration not stated),?,?,3%,10%,?,-13%
Cc1ccc(N(CC(=O)NC(C)(C)C)C(=O)CCC(=O)Nc2ccccn2)cc1,/,/,3%,/,/,/
Cc1ccc(C2=C(O)c3ccccc3C(=O)C2=O)cc1,-5%,/,2%,3%,?,-5%
Cc1c(OCc2ccc(C(=O)O)cc2)ccc2c(-c3ccccc3)cc(=O)oc12,-13%,?,?,79µM*,-28%,31%
